Measured values: PubChem BioAssay (NCI)
The panel holds about 79,000 compounds, 15% with a hit somewhere; the sample as a whole holds those more often. Values without a mark were called inactive. Activity calls are given as the source filed them. Cut-off read from the data, not from the text of the source: active = growth inhibition above about 70%; inactive = the rest.

Tests used:
[1] = NCI Yeast Anticancer Drug Screen. Data for the rad50 strain (AID 155);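 note: 0% = growth of vehicle-only cultures of the same strain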; settings: S. cerevisiae rad50 strain growth inhibition; at 50.0 µM; hits give high values
Summary of the method: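 Inhibition values express reduced yeast growth in compound-treated cultures relative to vehicle-treated controls.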

[2] = NCI Yeast Anticancer Drug Screen. Data for the mec2-1 strain (AID 157); settings: S. cerevisiae mec2-1 strain, at 50.0 µM, hits give high values
Summary of the method: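 Readout is yeast growth inhibition, normalised to vehicle-treated controls, in the mec2-1 strain exposed to compound.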

[3] = NCI Yeast Anticancer Drug Screen. Data for the sgs1 mgt1 strain (AID 161);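 note: 0% = growth of cultures given vehicle only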; settings: S. cerevisiae sgs1 mgt1 strain, at 50.0 µM, hits give high values
Summary of the method: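 Percent growth inhibition was derived by comparing compound-exposed mutant yeast with vehicle-exposed cultures. The strain carries alterations in DNA damage repair.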

[4] = NCI Yeast Anticancer Drug Screen. Data for the cln2 rad14 strain (AID 165);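 note: 0% = growth equal to vehicle treated cultures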; settings: S. cerevisiae cln2 rad14 strain, at 50.0 µM, hits give high values
Summary of the method: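 Relative to vehicle controls, growth inhibition of compound-treated cln2 rad14 yeast was recorded.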

[5] = NCI Yeast Anticancer Drug Screen. Data for the bub3 strain (AID 167); settings: S. cerevisiae bub3 mutant strain, at 50.0 µM, hits give high values
Summary of the method: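 Steps: expose the mutant yeast strain to compound; grow alongside vehicle-treated cultures; measure growth; express inhibition against the vehicle cultures.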

[6] = NCI Yeast Anticancer Drug Screen. Data for the mlh1 rad18 strain (AID 175); settings: S. cerevisiae mlh1 rad18 strain growth inhibition; at 50.0 µM; hits give high values
Summary of the method: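 Test agents were incubated with a yeast strain of defined genotype (DNA damage repair defect). Inhibition of growth was derived by comparison with vehicle-exposed cultures.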

| SMILES | growth inhibition [1] [%] | growth inhibition [2] [%] | growth inhibition [3] | growth inhibition [4] | growth inhibition [5] [%] | growth inhibition [6] [%] |
| --- | --- | --- | --- | --- | --- | --- |
| NC(=O)C1CCCC1 | -3.3 | 2.1 | -5.25% | 14.1% | 23.4 | -5.05 |
| Cc1ccc2c(c1)C(c1cccc3ccccc13)OC2=O (configuration not stated) | 21.6 | 1.65 | 40.2% | 33.3% | 14.2 | 29.4 |
| Cn1cnc(N)c1C(N)=S | 4.65 | 7.5 | -8.6% | -8.55% | 7.9 | 1.1 |
| COc1cccc2c1C(=O)c1c(O)c3c(c(O)c1C2=O)C[C@@](O)(C(C)=O)CC3S(=O)(=O)O (some centres not stated) | -14 | -7.45 | -24.4% | -8.85% | -14.9 | 9.7 |
| CC1=C(C)C(=O)OC1 | -3.55 | -12.3 | -0.9% | 6% | 9.85 | -24.5 |
| CC(=O)Cc1ccco1 | 14.5 | -3.35 | -8.8% | 22.5% | -2.2 | -10.7 |
| Cn1ncc2c(=O)[nH]c(=S)[nH]c21 | -9.6 | -4.4 | -5.65% | -32.1% | -2.3 | 3.6 |
| O=c1oc2ccccc2c2ccccc12 | -2.8 | -9.55 | -16.5% | -5.95% | 1.25 | -7.8 |
| CSC(=Nc1ccc(Br)cc1)NC(=O)c1cc([N+](=O)[O-])cc([N+](=O)[O-])c1 | -33 | 3.4 | 23.1% | -58% | 6.2 | -18.8 |
| OCCNc1ncnc2ccccc12 | -16.6 | -1.7 | 4.35% | -4.7% | 6.15 | -18.9 |
| COc1ccc(C2(C=O)CN(C)CN2)cc1 (configuration not stated) | -7.2 | -3.95 | -14.7% | -21.2% | -13.8 | -7.2 |
| Fc1ccc(-c2cc(-c3ccc(F)cc3)cc(-c3ccc(F)cc3)c2)cc1 | -0.4 | 11.5 | 13.2% | 14.2% | -8.15 | 10.4 |
| CCCOC(=O)CCCCC(=O)OCCC | 11.6 | 17.9 | -8.65% | -4% | 0.85 | 11.9 |
| C=CCC(=S)NCCc1c[nH]c2ccccc12 | -12.2 | 2.4 | -5.5% | 2.55% | 11.8 | -18.9 |
| c1ccc2c(c1)ncc1cccn12 | 5.15 | -10.9 | 0.65% | 3.45% | 7.7 | 1.25 |
| Nc1nc2c(c(-c3ccc(Cl)cc3)n1)CN(c1ccc(Br)cc1)C2=O | 40.5 | 0.8 | -4.85% | 12.7% | -3.1 | 11.9 |
| CC1(c2cccc[n+]2Cc2ccc(Cl)c(Cl)c2)OCCO1 | 6.7 | 1.65 | 0.2% | -18.3% | -2.2 | 14.2 |
| CC(=O)Nc1ccc(S(=O)(=O)N/N=C(\C)c2csc3ccccc23)cc1 | -2.7 | -5.25 | -19.9% | -16.1% | -4.05 | 0.15 |
| CCCCOS(=O)OCCCC | 22.7 | 29.5 | -6.1% | 13.2% | 0.15 | -14.8 |
| COc1cc(C#N)cc(OC)c1 | -17.4 | -16.4 | -26.9% | 3.6% | -12.1 | -5.5 |
| COc1ccc(C2ON(c3ccccc3)CC=C2C)cc1 (configuration not stated) | 36 | -3.2 | 5.55% | 13.1% | 19.4 | 13.1 |

| SMILES | growth inhibition [1] [%] | growth inhibition [2] [%] | growth inhibition [3] | growth inhibition [4] | growth inhibition [5] [%] | growth inhibition [6] [%] |
| --- | --- | --- | --- | --- | --- | --- |
| CCCOc1ccc(/C=C\c2cc(OC)c(OC)c(OC)c2)cc1 | 0.85 | 3.9 | -2.05% | 3.4% | 10.1 | 43.5 |
| CC(=O)OCC1OC(n2cnc(C(N)=S)c2N)C(OC(C)=O)C1OC(C)=O (configuration not stated) | 2.3 | 15.8 | 11.4% | -10.4% | -2.35 | 21.2 |
| O=C(Nc1ccc(Cl)cc1)Nc1nnc2nc(C3(c4nc5nnc(NC(=O)Nc6ccc(Cl)cc6)n5[nH]c4=O)CCCC3=O)c(=O)[nH]n12 | -23.3 | -19.5 | -11.7% | -32.2% | 10.9 | -2.75 |
| O/N=C1/CCCCCC1NO (configuration not stated) | -23.8 | -24.1 | -22.7% | 15.4% | -18.1 | -13.1 |
| CCCCCC(=O)OCCCc1ccccc1 | 28.9 | 2.9 | -0.3% | -12.9% | 19.4 | -6.8 |
| Fc1cccc(Cl)c1CSc1n[nH]c(C(F)(F)F)n1 | -4.65 | -24.1 | 10.5% | 3.2% | 11.1 | 2.45 |
| CNC(=O)C1CCC(CC2CCCCC2)CC1 (configuration not stated) | 45.4 | 49.5 | 77.1% (active) | 11.2% | 42.8 | 38.5 |
| O=C1/C(=C/c2ccccc2)CCc2ccc([N+](=O)[O-])cc21 | -2.9 | -1.85 | 8.25% | 4.1% | 0.95 | -26.4 |
| CCCCOC(=O)c1c(C)c(C)cc(C)c1C | 18.4 | -7.1 | 6.3% | 12.5% | 5.75 | -9.95 |
| CC(C)C1CC(O)C(C)C(C(C)C)C1 (configuration not stated) | 4.05 | -17.5 | -12.9% | -28.2% | -1.65 | -20.6 |
| Cc1cc(OCCOc2ccc(N)cc2)ccc1N1C(N)=NC(N)=NC1(C)C | -1.5 | 12.7 | 6.65% | 83.2% (active) | 1.45 | -3 |
| Cc1ccc(C(C)(C)C)c2oc(=O)cc(C)c12 | 20.2 | 8.75 | 12.9% | 5% | 5.05 | 19.8 |
| CCCCCC1SCC(=O)N1c1nncs1 (configuration not stated) | -1.7 | -21.1 | 14.3% | 5.85% | 6.65 | 12.5 |
| CC(C)C(/C=C/c1ccc(Br)cc1)=N\NC(N)=O | -14.1 | -29.2 | -40.8% | -13.9% | -18.1 | -18.9 |
| Cc1cc(C)nc(N)n1 | 0.25 | 0.35 | -1.85% | -42.9% | -1.9 | 10.1 |
| OCCCCN1CCCCC1 | -1 | -1.95 | -13.2% | 2.5% | -0.85 | -5.05 |
| C=CCC(OC(C)=O)c1cccc(OC)c1OC (configuration not stated) | 3.7 | 7.2 | -9.45% | -48.7% | -3.25 | -5.3 |
| COc1ccc(-c2c3c(n(C4OC(COC(C)=O)C(OC(C)=O)C(OC(C)=O)C4OC(C)=O)c(=S)c2C#N)CC(C)(C)CC3=O)cc1 (configuration not stated) | -2.05 | -0.8 | 10.8% | -9.35% | -0.05 | 8.9 |
| CC(C)SCCC#N | 13 | -8.55 | -13.1% | -5.5% | -3.7 | -4.75 |
| N#Cc1c(O)c(-c2ccccc2)c(=O)n2c1[nH]c1ccccc12 | -11.7 | -9.9 | -13.6% | 14.9% | 2.6 | -12.3 |
| COc1ccc(CCCCl)c(C2=NCCc3cc(OC)c(OC)cc32)c1 | 19.6 | 2.4 | -37.8% | -6.1% | -37.8 | 0.9 |
